Screening results deposited in PubChem by Broad Institute.
Rce1 inhib: inhibitors of yeast Ras-converting enzyme. Q03530. yeast membranes, quenched prenylated peptide cleavage fluorescence. calls only. actives 0.27% (n = 290,000). AID 2563;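 active means fall in fluorescence gain of 50% or more versus controls, with final raw signal at or below 3038400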
Target sequence (Q03530 whole entry, looked up): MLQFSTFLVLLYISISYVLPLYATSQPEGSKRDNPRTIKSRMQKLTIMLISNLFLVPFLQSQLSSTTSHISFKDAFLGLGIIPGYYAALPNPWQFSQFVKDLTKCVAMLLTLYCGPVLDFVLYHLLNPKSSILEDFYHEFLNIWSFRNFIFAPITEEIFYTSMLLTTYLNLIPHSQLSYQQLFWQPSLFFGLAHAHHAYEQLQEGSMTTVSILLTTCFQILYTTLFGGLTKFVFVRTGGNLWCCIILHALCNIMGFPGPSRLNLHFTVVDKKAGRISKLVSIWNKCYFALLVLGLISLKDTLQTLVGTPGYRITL
C2C12 statin: suppression of simvastatin myotoxicity; AID 602340; actives 0.78% (n = 330,000); C2C12 myotubes + simvastatin, ATP luminescence, 48 h; scaled: DMSO 0, geranylgeraniol control 100; rescue of ATP level, % at 7.49 µM;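 active means mean ATP rescue above about 67%, or every replicate alone reaching that limit, limit read from the data, passing the limit was not always enough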;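 further: myotubes were challenged with 10 µM simvastatin during compound exposure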
PGC1a acetyl inh: lowers PGC1a acetylation signal in U2OS cells. AlphaScreen anti-acetyl-lysine; with virally co-expressed GCN5 acetyltransferase. inhibition, % at 15.6 µM. actives 0.17% (n = 350,000);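 active means every replicate shows inhibition of at least 40%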
HIF activator: HIF pathway transcriptional activation. U2OS HRE-luciferase reporter, luminescence; normalized: DMSO 0%, desferrioxamine 100%. activation, % at 7.5 µM (by protocol). actives 0.32% (n = 300,000). AID 1910;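 active means mean activation of at least 10% of the iron chelator positive control signal, with at least half of replicates also reaching 10%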
AI-2 QS modul: modulates the Vibrio harveyi AI-2 quorum sensing system. Vibrio harveyi JMH597 AI-2 luminescence/OD600 ratio, 9 h; active compounds read low; strain lacks LuxN and CqsS sensors; 0 = neutral-control median. activity change, % at 7.5 µM. AID 2094. actives 0.4% (n = 300,000); in the data active means activity change below about -75%, passing the limit was not always enough;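 further: luminescence divided by OD600 gain over 9 h not by final OD600 alone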
Of the large screens only hits and unclear results are named; the others gave an inactive call. An excerpt weighted towards active compounds, which were near 1.3% of everything screened.

CCCCCc1ccc(OCCOCCn2c[n+](C)c3ccccc32)c(CCCCC)c1	Rce1 inhib active (no result: C2C12 statin, PGC1a acetyl inh)
COc1ccc(N2CCN(C(=O)COc3ccc4c(C)cc(=O)oc4c3C)CC2)cc1	C2C12 statin 107
Cc1cc(C)c(C(=O)N2CCCC(N3CCN(c4cccc(C(F)(F)F)c4)CC3)C2)o1 (configuration not stated)	HIF activator 135
COc1ccc2c3c([nH]c2c1)[C@H](CO)N(C(=O)c1ccncc1)CC31CN(C(=O)NC(C)C)C1	none (no result: Rce1 inhib, C2C12 statin, HIF activator, AI-2 QS modul)
COCCc1nnc(NC(=O)Cc2ccccc2)s1	C2C12 statin 88.5
CCC(=O)N1CCc2cc(S(=O)(=O)CCC(=O)N3CCc4ccccc4C3)ccc21	C2C12 statin 76
CN(C)CCCNc1c2ccccc2nc2ccccc12	none
COc1cc(-c2nc3ccccn3c2/N=C/c2cccc(OC)c2O)ccc1O	Rce1 inhib active (no result: C2C12 statin, PGC1a acetyl inh)
c1ccc(Sc2ccccn2)cc1	PGC1a acetyl inh 76 (no result: C2C12 statin)
O=C(c1ccccn1)N1CC(=O)N2[C@H](CO)[C@@H](c3ccc(-c4cccc(F)c4)cc3)[C@H]2C1	none (no result: Rce1 inhib, C2C12 statin, HIF activator, AI-2 QS modul)
COc1ccccc1NC(=O)CN(c1ccc(C23CC4CC(CC(C4)C2)C3)cc1)S(C)(=O)=O	Rce1 inhib active
CCCCCCC1CC(C)(C(=O)CNc2nncs2)OC1=O (configuration not stated)	AI-2 QS modul -76.3 (no result: C2C12 statin, PGC1a acetyl inh)
Cc1ccc(NC(=O)c2cccc(OCc3c(C)noc3C)c2)cc1	C2C12 statin 105
COCC(=O)Nc1ccc2c(c1)C(=O)N(C)[C@H]1CC[C@@H](CC(=O)OC)O[C@H]1CO2	none (no result: Rce1 inhib, HIF activator, AI-2 QS modul)
CCc1c(C)nc2cc(-c3cc(OC)cc(OC)c3)nn2c1N1CCCC1	none (no result: HIF activator)
CCOC(=O)c1c(S(=O)(=O)N2CCC(C)CC2)c(C)n(C)c1C	HIF activator 44 (no result: PGC1a acetyl inh)
CCOc1ccccc1Nc1ncnc2ccccc12	C2C12 statin 86 (no result: Rce1 inhib)
CS(=O)(=O)N(CC(=O)O)c1ccc(C23CC4CC(CC(C4)C2)C3)cc1	none (no result: PGC1a acetyl inh)
Oc1ccccc1/C=N/c1c(-c2ccco2)nc2ccccn12	C2C12 statin 102
CCOc1ccccc1NC(=O)C1CCCN(S(=O)(=O)c2ccc(OC)c(C)c2)C1 (configuration not stated)	C2C12 statin 122.4
Cc1cc(NC(=O)c2oc3ccccc3c2C)ccc1-n1cnnn1	Rce1 inhib active
Cc1scc(C(=O)N/N=C/c2ccc([N+](=O)[O-])o2)c1C	AI-2 QS modul -91 (no result: PGC1a acetyl inh)
Cc1nc(N2[C@H](C#N)[C@H](c3ccccc3)[C@H]2CO)sc1C	none (no result: Rce1 inhib, HIF activator, AI-2 QS modul)
O=C1CN(/N=C/c2ccc([N+](=O)[O-])o2)C(=O)N1	AI-2 QS modul -89
CCC(C)C(=O)OCC1(c2ccc(C)cc2OC(=O)C(C)C)CO1 (configuration not stated)	none (no result: Rce1 inhib)
Oc1ccccc1/C=N/Nc1nc2ccccc2o1	PGC1a acetyl inh 41.2, HIF activator 26.5
C/C(=N\NC(=O)c1cc(-c2cccc(OC(C)C)c2)nc2ccccc12)c1cccnc1	none
CCC(=O)N1CCN(c2nc3ccc(Br)cc3s2)CC1	HIF activator 11.8
COC(=O)c1cc(COC(=O)c2ccc(OC)c(S(=O)(=O)N3CCCC3)c2)oc1C	C2C12 statin 90
COc1ccccc1NC(=O)N[C@H]1CC[C@@H](CCn2cc(-c3ccccc3OC)nn2)O[C@@H]1CO	none (no result: Rce1 inhib, HIF activator, AI-2 QS modul)
O=C(CC1(O)C(=O)N(C/C=C/c2ccccc2)c2ccccc21)c1ccccn1 (configuration not stated)	Rce1 inhib active
COc1ccc(N2C(=O)c3ccc(NC(C)=O)cc3C2=O)cc1	none
CCC(=O)N1CCc2cc(S(=O)(=O)CCC(=O)N3CCN(c4ccccc4)CC3)ccc21	none
CCOc1ccc(-c2nc(CSCC(=O)NCc3ccco3)c(C)o2)cc1	C2C12 statin 111
Cc1nc2ccccn2c1-c1nnco1	C2C12 statin 72
N#C[C@@H]1[C@@H](c2ccc(-c3ccccc3)cc2)[C@@H](CO)N1C(=O)Cc1ccncc1	PGC1a acetyl inh 63 (no result: Rce1 inhib, HIF activator, AI-2 QS modul)
O=C(N/N=C/c1c(O)ccc2ccccc12)c1ccc(Br)o1	HIF activator 59 (no result: PGC1a acetyl inh)
O=C1OCCN1C(=O)[C@H]1[C@H](c2ccc(Cl)cc2)C(c2ccc(F)cc2)=NN1c1ccc(Br)cc1	none (no result: Rce1 inhib, HIF activator, AI-2 QS modul)
Cc1cc(N2CCN(C)CC2)ccc1NC(=O)c1c2c(nc3ccccc13)CCN(Cc1ccccc1)C2	PGC1a acetyl inh 69.4 (no result: C2C12 statin)
CCCC(=O)Nc1nc2c(C)c(Cl)ccc2s1	none (no result: C2C12 statin)
